Data on 12 molecules can be found in PubChem BioAssay.

What is called inhibition is the relative decrease from the control value, in per cent.

Test [1] is described as follows: antimalarial activity against Dd2 strain (AID 2302;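 active = growth inhibition above 50% at the single 2 µM test dose, taken to imply half-maximal potency below 2 µM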;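 note: 0% = DMSO untreated growth and 100% = chloroquine plus artemisinin killed control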). As to conditions: P. falciparum Dd2 in RBCs, LDH growth readout, 72 h; at 2 µM; active compounds read high.
A short description of test [2]: HepG2 cytotoxicity, primary screen, cytotoxicity control for P. falciparum antimalarial project, cell-based, ATP luminescence (AID 2303;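 active = inhibition above 50%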;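 note: 0% = DMSO wells and 100% = digitonin-killed cells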). As to conditions: HepG2 viability, 24-48 h, at 10 µM, active compounds read high.
For test [3], the target named is L-lactate dehydrogenase (Plasmodium falciparum (isolate CDC / Honduras)) (UniProt Q27743). Nature of the test: PfLDH activity inhibition – cell lysate, 3D7 strain, counter-screen for P. falciparum growth inhibition project (AID 2304).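 Note: 0% = vehicle and 100% = reference inhibitor.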 As to conditions: P. falciparum 3D7 crude extract, LDH APAD/NBT absorbance; at 2 µM; active compounds read high. A general note: A counterscreen serves to expose hits that act by an unwanted route or on another target.

A short description of test [4]: inhibition of 3D7 malaria parasite growth – strain 3D7 (AID 2306).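 Note: 0% = DMSO wells and 100% = chloroquine plus artemisinin control wells.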 As to conditions: P. falciparum 3D7 erythrocytic growth, LDH absorbance, 72 h; at 2 µM; active compounds read high.
In test [5] the target is Calcium-dependent protein kinase 1 (Plasmodium falciparum (isolate 3D7)) (UniProt P62344). Nature of the test: PfCDPK1 kinase inhibitors, biochemical, TCAMS library (AID 1159585; cut-off not given, nearly all actives have IC50 up to about 0.98 µM;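 note: inhibitors leave more ATP so luminescence rises with inhibition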). The conditions noted are these: recombinant PfCDPK1, Kinase-Glo ATP depletion luminescence.
For test [6], the target named is Plasmodium falciparum protein kinase 6 (PK6, PF3D7_1337100) (UniProt Q8IDW1). Nature of the test: PfPK6 kinase inhibitors, biochemical, TCAMS library (AID 1159586). As to conditions: recombinant PfPK6, Kinase-Glo ATP depletion luminescence.
Test [7] deals with Protein kinase 7 (PK7), Plasmodium falciparum 3D7 (PF3D7_0213400) (UniProt Q7YTF7). Nature of the test: inhibition of Plasmodium PK7 catalytic activity – biochemical, TCAMS antimalarial set, Kinase-Glo luminescence (AID 1159587). As to conditions: recombinant PfPK7, Kinase-Glo ATP depletion luminescence. (In general: Kinase-Glo reads ATP consumption through a luciferase reaction.)

Test [8] concerns the target Calcium-dependent protein kinase 4 (Plasmodium falciparum (isolate 3D7)) (UniProt Q8IBS5). Nature of the test: PfCDPK4 kinase inhibitors, biochemical, TCAMS library (AID 1159588; cut-off not given, nearly all actives have IC50 up to about 0.91 µM). As to conditions: recombinant PfCDPK4, Kinase-Glo ATP depletion luminescence.

Unmarked numbers belong to inactive results. For part of these data: Entries with a potency or affinity are not part of this list. Active and inactive are the calls of the source. Unless noted, the rule behind the calls is not given here.

Chain of Calcium-dependent protein kinase 1 (Plasmodium falciparum (isolate 3D7)) (P62344 whole entry, looked up): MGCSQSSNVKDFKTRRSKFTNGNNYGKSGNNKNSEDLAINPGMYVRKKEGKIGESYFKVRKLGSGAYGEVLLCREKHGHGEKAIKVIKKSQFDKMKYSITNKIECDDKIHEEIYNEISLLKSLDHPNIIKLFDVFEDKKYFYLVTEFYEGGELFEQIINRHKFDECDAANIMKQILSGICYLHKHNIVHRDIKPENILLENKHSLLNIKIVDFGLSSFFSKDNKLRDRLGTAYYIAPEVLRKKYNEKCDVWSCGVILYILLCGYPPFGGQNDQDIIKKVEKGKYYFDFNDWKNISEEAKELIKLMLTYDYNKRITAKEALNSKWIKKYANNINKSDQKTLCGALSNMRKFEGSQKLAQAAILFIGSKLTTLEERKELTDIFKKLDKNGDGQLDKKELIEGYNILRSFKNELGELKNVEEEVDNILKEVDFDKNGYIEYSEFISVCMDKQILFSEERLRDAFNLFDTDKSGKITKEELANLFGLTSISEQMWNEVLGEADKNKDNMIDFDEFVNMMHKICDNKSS
Chain of L-lactate dehydrogenase (Plasmodium falciparum (isolate CDC / Honduras)) (Q27743 whole entry, looked up): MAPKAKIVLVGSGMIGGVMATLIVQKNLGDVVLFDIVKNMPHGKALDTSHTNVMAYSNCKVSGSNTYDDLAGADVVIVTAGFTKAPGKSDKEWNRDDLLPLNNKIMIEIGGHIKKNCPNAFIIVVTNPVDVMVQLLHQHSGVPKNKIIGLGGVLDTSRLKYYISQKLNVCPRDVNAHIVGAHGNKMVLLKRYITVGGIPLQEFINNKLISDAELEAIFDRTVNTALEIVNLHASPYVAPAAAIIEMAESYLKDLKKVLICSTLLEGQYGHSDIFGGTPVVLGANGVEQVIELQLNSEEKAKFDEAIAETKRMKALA
Chain of Calcium-dependent protein kinase 4 (Plasmodium falciparum (isolate 3D7)) (Q8IBS5 whole entry, looked up): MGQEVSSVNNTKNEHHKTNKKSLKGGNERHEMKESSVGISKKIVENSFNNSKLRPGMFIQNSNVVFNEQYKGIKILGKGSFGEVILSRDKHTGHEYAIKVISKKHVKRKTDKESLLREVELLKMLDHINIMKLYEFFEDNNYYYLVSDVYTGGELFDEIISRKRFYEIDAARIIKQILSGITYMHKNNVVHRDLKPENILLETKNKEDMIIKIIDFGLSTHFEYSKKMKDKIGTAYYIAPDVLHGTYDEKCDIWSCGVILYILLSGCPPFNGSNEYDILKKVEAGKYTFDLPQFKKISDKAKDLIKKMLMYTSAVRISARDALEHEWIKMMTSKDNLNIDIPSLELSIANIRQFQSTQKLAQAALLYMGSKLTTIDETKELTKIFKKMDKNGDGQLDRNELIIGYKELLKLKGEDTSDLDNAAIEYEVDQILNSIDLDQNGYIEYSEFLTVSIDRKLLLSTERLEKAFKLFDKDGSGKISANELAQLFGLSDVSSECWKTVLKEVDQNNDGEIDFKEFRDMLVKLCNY
Chain of Plasmodium falciparum protein kinase 6 (PK6, PF3D7_1337100) (Q8IDW1 1-305): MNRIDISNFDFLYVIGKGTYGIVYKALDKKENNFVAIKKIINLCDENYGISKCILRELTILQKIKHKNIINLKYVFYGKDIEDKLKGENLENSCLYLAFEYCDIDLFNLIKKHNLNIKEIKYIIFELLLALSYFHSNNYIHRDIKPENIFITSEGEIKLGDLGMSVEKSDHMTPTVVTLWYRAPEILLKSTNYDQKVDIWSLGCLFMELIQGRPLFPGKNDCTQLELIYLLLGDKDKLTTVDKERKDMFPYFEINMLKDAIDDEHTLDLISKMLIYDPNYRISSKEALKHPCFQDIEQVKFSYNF
Chain of Protein kinase 7 (PK7), Plasmodium falciparum 3D7 (PF3D7_0213400) (Q7YTF7 1-343): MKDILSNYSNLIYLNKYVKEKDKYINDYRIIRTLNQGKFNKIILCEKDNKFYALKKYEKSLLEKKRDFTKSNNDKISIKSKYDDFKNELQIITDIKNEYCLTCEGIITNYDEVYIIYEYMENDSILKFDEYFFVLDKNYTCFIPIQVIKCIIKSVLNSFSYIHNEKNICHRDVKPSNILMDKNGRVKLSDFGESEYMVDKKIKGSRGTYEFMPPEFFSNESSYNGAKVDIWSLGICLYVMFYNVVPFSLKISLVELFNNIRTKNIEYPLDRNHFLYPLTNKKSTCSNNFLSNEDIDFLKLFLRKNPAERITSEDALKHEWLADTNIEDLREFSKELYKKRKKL

On to `CN1CCN(c2cccc(-c3nnc(-c4cccc(OCC(=O)NCc5ccc(C(F)(F)F)cc5)c4)o3)c2)CC1`, for which the figures for the growth inhibition in test [1] and in test [4] were 86% (active) and 98% (active), respectively. The inhibition in test [2] was 10%; in test [3], -4%. In addition, the result in test [5], in test [6], in test [7] and in test [8] was inactive.

`COc1ccc(NC(=O)C2CCN(CCCCCNC(=O)/C=C/c3ccc(Cl)c(Cl)c3)CC2)cc1`: the growth inhibition was -4% in test [1] and 98% (active) in test [4]. In addition, the values for the inhibition in test [2] and in test [3] were 26% and 6%, respectively. The outcome in test [5], in test [6], in test [7] and in test [8] was inactive.

Turning to `COc1ccc(NC(=O)C2c3ccccc3C(=O)N(CC(C)C)C2c2cccs2)cc1OC` (stereo unspecified), the results for the growth inhibition in test [1] and in test [4] were 98% (active) and 100% (active), respectively. The inhibition in test [2] was 6%; in test [3] it was 3%. The outcome in test [5], in test [6], in test [7] and in test [8] was inactive.

Regarding `Cc1cc(N[C@@H](Cc2ccccc2)C(=O)NCCc2ccccc2)nc(NCCc2ccc(F)cc2)n1`, the growth inhibition is 89% (active) in test [1] and 99% (active) in test [4]. Also, the values for the inhibition in test [2] and in test [3] were 9% and 2%, respectively. For the same molecule, the result in test [5], in test [6], in test [7] and in test [8] was inactive.

In the case of `O=C1C(c2ccccc2)=C(Nc2ccc(Cl)cc2)c2ccccc21`, the figures for the growth inhibition in test [1] and in test [4] were 59% (active) and 91% (active), respectively. Also, the inhibition in test [2] is 5%; in test [3] it was -2%. Besides, the result in test [5], in test [6], in test [7] and in test [8] was inactive.

`O=C(Cc1cnc[nH]1)Nc1ccc(-c2cccc(-c3nc4ccc(F)cc4[nH]3)c2)cc1`: the growth inhibition in test [1] is 70% (active); in test [4] it was 100% (active). Further, the inhibition in test [2] was 28%; in test [3] it was 4%. Moreover, the result in test [5], in test [6], in test [7] and in test [8] was inactive.

For the molecule `COc1cccc(NC(=O)c2ccc(NCCCN3CC(C)CC(C)C3)c([N+](=O)[O-])c2)c1` (stereo unspecified), the growth inhibition was 68% (active) in test [1] and 100% (active) in test [4]. Also, the inhibition in test [2] was 14%; in test [3], -4%. Besides, the outcome in test [5], in test [6], in test [7] and in test [8] was inactive.

For the molecule `Cc1cc(NN=Cc2ccc(Cl)cc2)c2ccccc2n1`, the growth inhibition in test [1] was 87% (active); in test [4], 100% (active). Besides, the figures for the inhibition in test [2] and in test [3] were 5% and -3%, respectively. Besides, the outcome in test [5], in test [6], in test [7] and in test [8] was inactive.

In the case of `O=c1cc(NCCCNCc2ccc(Cl)c(Cl)c2)[nH]c2cc(Cl)ccc12`, the growth inhibition was 51% (active) in test [1] and 95% (active) in test [4]. In addition, the inhibition in test [2] and in test [3] was 1% in each case. For the same molecule, the result in test [5], in test [6], in test [7] and in test [8] was inactive.

As for `COc1ccc(NC(=O)c2cc(-c3ccc(NC(C)=O)cc3)cnc2N)cc1`, the values for the growth inhibition in test [1] and in test [4] were 5% and 98% (active), respectively. Moreover, the inhibition in test [2] was 10%; in test [3] it was 4%. Also, the outcome in test [5], in test [6], in test [7] and in test [8] was inactive.

Turning to `COc1ccc2ncc(F)c(CCN3CC[C@H](NCc4cc5c(s4)CCCN5)[C@H](O)C3)c2n1`, the growth inhibition in test [1] is 16%; in test [4], 96% (active). In addition, the inhibition in test [2] was 2%; in test [3], 0%. Further, the result in test [5], in test [6], in test [7] and in test [8] was inactive.

For `CC1(CCc2ccccc2)N=C(N)N=C(N)C1c1ccc(Cl)c(Cl)c1` (stereo unspecified), the growth inhibition in test [1] was 39%; in test [4], 98% (active). Moreover, the inhibition in test [2] was 19%; in test [3], -8%. For the same molecule, the outcome in test [5], in test [6], in test [7] and in test [8] was inactive.
